The source of these data is PubChem BioAssay (NCATS).

Results filed as inconclusive are left out. Where a call stands in place of a potency, no number is given. Active and inactive are the calls of the source. The call rests on the fitted dose curve; in most records, active means well fitted cell-killing curve with a large enough effect; inconclusive means small, poorly fitted or top-dose-only effect, or effect the other way; inactive means no such curve, though single readings can be large or run the other way.
Potency means the concentration at half of the fitted maximal effect.

This assay in a line: Quantitative High-Throughput drug screen in 47 multiple myeloma cell lines against the NCATS MIPE library collection: XG1_PLB cell viability assay (AID 1919866). Further: nearly all actives have a fitted effect of over 35% in size. The conditions noted are these: CellTiter-Glo ATP, 48 h; series mostly up to 45.8 µM. An outline of the steps:
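Plated at 500 cells per well, myeloma lines received MIPE 4.0 compounds by pin tool. Following 48 h culture at 37 °C, CellTiter-Glo luminescence gave viability relative to DMSO and media-only controls.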
(ATP-based viability assays read luminescence as a measure of living cells.)
Take `c1ccc(CCCN2CCN(CCOC(c3ccccc3)c3ccccc3)CC2)cc1`: the Potency was 20.9 µM (active).

`C[C@]12CCC(=O)C(O)=C1CC[C@@H]1[C@H]3CCC(=O)[C@@]3(C)CC[C@@H]12`: the Potency result is “inactive”.

Turning to `Cc1nc(-c2ccc(-c3ccc(C(=O)N4CCc5cc6c(cc54)C4(CCN(C)CC4)CO6)cc3)c(C)c2)no1`, the Potency entry was “inactive”.

Regarding `CC[C@@H](C(N)=O)N1CCCC1=O`, the Potency was 23.5 µM (active).

As for `C[C@@H]1CC[C@H]2[C@@H](C)C(=O)O[C@@H]3O[C@@]4(C)CC[C@H]1[C@]32OO4`, the Potency was 5.9 µM (active).

As to `O=S(=O)(CC1CS1)c1ccc(Oc2ccccc2)cc1` (stereo not given), the Potency was 14.8 µM (active).

For `CCc1c(C(=O)C(N)=O)c2c(OCC(=O)O)cccc2n1Cc1ccccc1`, the Potency entry is “inactive”.

As to `C=C[C@@H]1CN2CCC1C[C@@H]2[C@@H](O)c1ccnc2ccccc12` (stereo not given in full), the Potency was 23.5 µM (active).

For `O=C(Oc1ccc([N+](=O)[O-])cc1)N1CCN(Cc2cccc(Oc3ccccc3)c2)CC1`, the Potency is 20.9 µM (active).

`CSCC[C@@H](NC(=O)[C@@H](Cc1ccccc1)NC(=O)CNC(=O)CNC(=O)[C@@H](N)Cc1ccc(O)cc1)C(=O)O`: the Potency entry was “inactive”.

Consider `c1ccc2c(CN3CCNCC3)cccc2c1`, for which the Potency result is “inactive”.

In the case of `C[C@]12Cc3cn[nH]c3C[C@@H]1CC[C@@H]1[C@H]2CC[C@@]2(C)[C@H]1CC[C@]2(C)O`, the Potency entry is “inactive”.

As for `CCC(=O)OC1CCC2C3CCC4=CC(=O)CC[C@@]4(C)C3CC[C@]12C` (stereo not given in full), the Potency entry was “inactive”.

As to `O=C1C=CC[C@@H]2[C@H]3CCCN4CCC[C@@H](CN12)[C@@H]34`, the Potency entry was “inactive”.

In the case of `CCCN1CCO[C@@H]2c3cc(O)ccc3OC[C@@H]21`, the Potency entry was “inactive”.
